The values below come from PubChem BioAssay (NCI).

Structures are written as SMILES. Several values for one entry are separate records, joined by “and”; a condition that tells them apart may be missing. Equal values may be shown once. This is part of a sample that, as a whole, favours compounds with a hit. Of some 79,000 tested, about 15% had one in any assay. Values without a mark were called inactive. Activity calls are given as the source filed them. No stated cut-off is given here; in the data, active means growth inhibition above about 70%; inactive means the rest.

Experiment [1] in a line: NCI Yeast Anticancer Drug Screen. Data for the rad50 strain (AID 155).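 Further: 0% = growth of vehicle-only cultures of the same strain.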 To be noted: S. cerevisiae rad50 strain growth inhibition; at 50.0 µM; active compounds read high. The essentials: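 Readout: growth inhibition relative to vehicle-treated cultures. Compound exposure was carried out in a genetically defined yeast strain deficient in DNA damage repair.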
Experiment [2] is described as follows: NCI Yeast Anticancer Drug Screen. Data for the mec2-1 strain (AID 157). As to conditions: S. cerevisiae mec2-1 strain, at 50.0 µM, active compounds read high. The essentials:
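Strain: mec2-1 (DNA repair/cell cycle alteration). Compound exposure, then growth measured; inhibition expressed relative to vehicle.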

Experiment [3] can be described thus: NCI Yeast Anticancer Drug Screen. Data for the sgs1 mgt1 strain (AID 161).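 Further: 0% = growth of cultures given vehicle only.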 To be noted: S. cerevisiae sgs1 mgt1 strain, at 50.0 µM, active compounds read high. The essentials: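 Read-out: growth inhibition vs vehicle controls. Cells: mutant yeast strain deficient in DNA damage repair.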
Experiment [4] can be described thus: NCI Yeast Anticancer Drug Screen. Data for the cln2 rad14 strain (AID 165).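 Further: 0% = growth equal to vehicle treated cultures.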 As to conditions: S. cerevisiae cln2 rad14 strain, at 50.0 µM, active compounds read high. The essentials: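 Compounds are applied to the cln2 rad14 yeast strain, and growth is then compared with that of vehicle-treated cultures to give inhibition.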
A short description of experiment [5]: NCI Yeast Anticancer Drug Screen. Data for the bub3 strain (AID 167). To be noted: S. cerevisiae bub3 mutant strain, at 50.0 µM, active compounds read high. An outline of the steps: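 Readout: yeast growth inhibition, expressed relative to vehicle-only wells. The test organism is a mutant strain from a panel with lesions in DNA repair or checkpoint genes.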
A short description of experiment [6]: NCI Yeast Anticancer Drug Screen. Data for the mlh1 rad18 strain (AID 175). As to conditions: S. cerevisiae mlh1 rad18 strain growth inhibition; at 50.0 µM; active compounds read high. An outline of the steps: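 Read-out is yeast growth inhibition, calculated against vehicle-only controls. The compound was applied to a strain engineered with DNA damage repair alterations.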

Consider `CC(=O)[CH-]C(C)=O.CC(=O)[CH-]C(C)=O.CC(=O)[CH-]C(C)=O.[Ga+3]`, for which the growth inhibition in experiment [1] is 28.6%; in experiment [2] it was 13.9%; in experiment [3], 15.3%; in experiment [4] it was 42.6%; in experiment [5] it was 31.1%; in experiment [6], 18.6%.
For `CCOP(=O)(OCC)/C(C#N)=C/c1ncc[nH]1`, the growth inhibition in experiment [1] is -36.6%; in experiment [2] it was -23.9%; in experiment [3] it was -48%; in experiment [4], 19.7%; in experiment [5], 26.2%; in experiment [6] it was -55.4%.
In the case of `CCCCCCCN1CCC(C(=O)CC)(c2cccc(O)c2)CC1`, the growth inhibition is 21.6% in experiment [1]; 21.4% in experiment [2]; 33.5% in experiment [3]; -2.75% in experiment [4]; 15.9% in experiment [5]; 30.6% in experiment [6].
`CN(C)P(=S)(N(C)C)N1CCOCC1`: the growth inhibition in experiment [1] was -7.6%; in experiment [2], -13.3%; in experiment [3] it was 6.55%; in experiment [4], -16.8%; in experiment [5], -28.3%; in experiment [6], -9%.
Consider `c1ccc(C[n+]2ccc(-c3ccccc3)cc2)cc1`, for which the growth inhibition in experiment [1] was -5.75%; in experiment [2], 5.5%; in experiment [3], -0.35%; in experiment [4] it was -7.25%; in experiment [5], -7.15%; in experiment [6] it was -19.5%.
For the compound `O=[P+](O)c1cc2ccccc2c2ccccc12`, the growth inhibition in experiment [1] was -33%; in experiment [2], 17.2%; in experiment [3] it was -4.75%; in experiment [4], -46.2%; in experiment [5] it was -10.9%; in experiment [6], 1.35%.
Take `O=S(O)(O)=S.[Co+3].[NH-]CC[NH-].[NH-]CC[NH-].[NH2-].[NH2-]`: the growth inhibition in experiment [1] was -8.05%; in experiment [2], -6.85%; in experiment [3] it was 2%; in experiment [4], -19.4%; in experiment [5] it was 14.8%; in experiment [6] it was 7.05%.
As to `CCC1(CC)C(=O)NC(=O)N(C)C1=O`, the growth inhibition in experiment [1] was 33.4%; in experiment [2] it was 10.2%; in experiment [3], 31.5%; in experiment [4] it was 28.8%; in experiment [5], 8.25%; in experiment [6] it was 24.7%.
With `CCOP(=O)(NC12CC3CC(CC(C3)C1)C2)OCC`, the growth inhibition was -1.5% in experiment [1]; 8.2% in experiment [2]; -7.5% in experiment [3]; 5.25% in experiment [4]; 19.6% in experiment [5]; -18.2% in experiment [6].
`CC12OCCN1CCO2`: the growth inhibition in experiment [1] is 10.9%; in experiment [2], -3.25%; in experiment [3], 11.8%; in experiment [4], 5.45%; in experiment [5], 12.8%; in experiment [6] it was 4%.
As for `CCN(CCCl)c1cccc(NC(=O)c2ccc(C(=O)Nc3cccc(CN(C)C)c3)cc2)c1`, the growth inhibition is 5.55% in experiment [1]; -6.3% in experiment [2]; 20.5% in experiment [3]; -1.95% in experiment [4]; -14.4% in experiment [5]; 26.3% in experiment [6].
As to `O=[N+]([O-])c1ccc(OCc2ccc(Cl)c(S(=O)(=O)F)c2)c(Cl)c1`, the growth inhibition in experiment [1] was -18.1%; in experiment [2], -8.3%; in experiment [3] it was 29.8%; in experiment [4], -24.4%; in experiment [5], 20.7%; in experiment [6] it was 24.1%.
Consider `ClC1=C(Cl)C2(Cl)C3C(C4(Cl)C(Cl)=C(Cl)C3(Cl)C4(Cl)Cl)C2(Cl)C1(Cl)Cl` (centres undefined), for which the growth inhibition is -1.7% in experiment [1]; -6.05% in experiment [2]; 9% in experiment [3]; -71% in experiment [4]; -2.4% in experiment [5]; -11.8% in experiment [6].
Turning to `COc1cccc(C2CC23C(=O)NC(=O)NC3=O)c1` (centres undefined), the growth inhibition was -18% in experiment [1]; -14.2% in experiment [2]; -2.1% in experiment [3]; 6.6% in experiment [4]; -19.2% in experiment [5]; -21.2% in experiment [6].
As for `[Br][Ni][Br].c1ccc([PH+](CC[PH+](c2ccccc2)c2ccccc2)c2ccccc2)cc1`, the growth inhibition is -36.1% in experiment [1]; -7.15% in experiment [2]; -23.8% in experiment [3]; 32.2% in experiment [4]; 8.9% in experiment [5]; 0.9% in experiment [6].
On to `CCOP(=S)(N/N=C/c1ccc(C)s1)OCC`, for which the growth inhibition was -19.3% in experiment [1]; -27.2% in experiment [2]; 5.45% in experiment [3]; -12.3% in experiment [4]; 7.65% in experiment [5]; -30.8% in experiment [6].
On to `CC(C)CCN(CCC(C)C)CC(O)c1ccc(Br)cc1` (centres undefined), for which the growth inhibition was 5.1% in experiment [1]; -13.1% in experiment [2]; 6.1% in experiment [3]; -47.5% in experiment [4]; -15.6% in experiment [5]; 0.35% in experiment [6].
`O=C(SCC(NSc1ccccc1[N+](=O)[O-])C(=O)O)c1ccccc1` (centres undefined): the growth inhibition was 88.5% (active) in experiment [1]; 56.6% in experiment [2]; 75.4% (active) in experiment [3]; 8.45% in experiment [4]; 6.5% in experiment [5]; 47.9% in experiment [6].
Regarding `C=C1CCC2CC1C2(C)C` (centres undefined), the growth inhibition in experiment [1] was 5.95% and 13.7% and -4.1%; in experiment [2], 0.75% and -4.25% and -15.2%; in experiment [3] it was 6.5% and -6.65% and -29.8%; in experiment [4], 9.45% and -27% and 2.6%; in experiment [5], 10.3% and 0.05% and -6.7%; in experiment [6], 21.4% and 2.7% and -10.2%.
